Measurements from PubChem BioAssay (Tox21).
Inconclusive results are not listed. The source made the active and inactive calls. Unless noted, calls come from the whole dose curve.

How the values were obtained:
[1] = qHTS assay to identify small molecule agonists of the vitamin D receptor (VDR) signaling pathway - cell viability counter screen (AID 743224; active = well fitted curve in the direction sought with a large enough effect in the repeat runs; an effect the other way counts as inactive or inconclusive; note: series mostly up to about 63 µM; % is set by controls: 0 for no effect and ±100 for the full control effect; nearly all actives have a fitted effect of over 50% in size)
Method in brief: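 Compounds were pin-transferred onto VDR-bla cells plated 4 h earlier; following 16 h incubation at 37C, cell viability was quantified by CellTiter-Glo luminescence after 30 min at room temperature.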

[2] = qHTS assay to identify small molecule antagonists of the vitamin D receptor (VDR) signaling pathway - cell viability counter screen (AID 743225; active = well fitted curve in the direction sought with a large enough effect in the repeat runs; an effect the other way counts as inactive or inconclusive; note: % is set by controls: 0 for no effect and ±100 for the full control effect; nearly all actives have a fitted effect of over 50% in size)
Method in brief: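 HEK293T VDR-bla; cpd + 1a,25-(OH)2D3 3 nM final, 16 h 37C/5% CO2; B/G FRET substrate 2 h RT; then CellTiter-Glo 30 min RT, luminescence.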

[3] = qHTS assay to identify small molecule agonists of the NFkB signaling pathway (AID 1159509; active = well fitted curve in the direction sought with a large enough effect in the signal ratio in the repeat runs, not every such curve was filed as active; the % refers to the signal ratio; note: series mostly up to about 61 µM; % is set by controls: 0 for no effect and ±100 for the full control effect)
Method in brief: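 Agonist activity was read as beta-lactamase-driven FRET change (460 and 530 nm emission, 405 nm excitation) following 1.5 hr substrate loading at room temperature. Beforehand, ME-180 NFkB-bla reporter cells were treated with compounds for 5 hr at 37 C.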

[4] = qHTS assay to identify small molecule agonists of the NFkB signaling pathway - cell viability counter screen (AID 1159515); note: series mostly up to about 61 µM; % is set by controls: 0 for no effect and ±100 for the full control effect; nearly all actives have a fitted effect of over 55% in size
Method in brief: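 Parallel cytotoxicity counter screen in ME-180 cells carrying an NFkB-response-element beta-lactamase reporter, 2,000 cells/well. Compound exposure lasted 5 hr at 37 C, 5% CO2. Cell viability was quantified by CellTiter-Glo luminescence.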

[5] = qHTS assay to identify small molecule agonists of the endoplasmic reticulum stress response signaling pathway (AID 1159516; active = well fitted activation curve with a large enough effect in the signal ratio in the repeat runs, not every such curve was filed as active; the % refers to the signal ratio; note: % is set by controls: 0 for no effect and ±100 for the full control effect)
Method in brief: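 Using a HeLa line with an ESRE-driven beta-lactamase gene, agonist activity was measured by FRET substrate fluorescence (460 and 530 nm emission) after cells were treated with compounds for 5 hr at 37 C and 5% CO2.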

[6] = qHTS assay to identify small molecule agonists of the endoplasmic reticulum stress response signaling pathway - cell viability counter screen (AID 1159517);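 note: HeLa cells carrying an ER stress response element beta-lactamase reporter; series mostly up to about 61 µM; % is set by controls: 0 for no effect and ±100 for the full control effect; nearly all actives have a fitted effect of over 50% in size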
Method in brief: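 In parallel with the ESRE reporter read, cytotoxicity was scored by CellTiter-Glo luminescence (30 min, room temperature) on HeLa ESRE-bla cells dosed for 5 hr.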

[7] = qHTS assay to identify small molecule antagonists of the retinoid-related orphan receptor gamma (ROR-gamma) signaling pathway - cell viability counter screen (AID 1159520; active = well fitted curve in the direction sought with a large enough effect in the repeat runs; an effect the other way counts as inactive or inconclusive; note: % is set by controls: 0 for no effect and ±100 for the full control effect; nearly all actives have a fitted effect of over 50% in size)
Method in brief: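 Tet-on ROR gamma CHO cells were given compounds for 2 hr, then doxycycline hyclate at 1 uM final, and incubated 16 hr at 37 C. Viability was measured as ATP content by CellTiter-Glo luminescence.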

[8] = target: Nuclear receptor ROR-gamma (Homo sapiens) (UniProt P51449); test: qHTS assay to identify small molecule antagonists of the retinoid-related orphan receptor gamma (ROR-gamma) signaling pathway (AID 1159521; active = well fitted curve in the direction sought with a large enough effect in the repeat runs; an effect the other way counts as inactive or inconclusive)
Method in brief: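 Cells were plated, rested 4 h at 37 C, exposed to compounds for 2 h, then given 1 uM final doxycycline hyclate to induce RORγ expression. After 16 h, ONE-Glo luminescence from the ROR response element reporter was measured.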

[9] = qHTS assay to identify small molecule agonists of the AP-1 signaling pathway - cell viability counter screen (AID 1159525); note: nearly all actives have a fitted effect of over 55% in size
Method in brief: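 Same-well cytotoxicity counter screen of the Tox21 10K library in ME-180 cells. The readout is ATP-dependent luminescence after 5 h compound treatment. Data are normalised to DMSO and tetra n-octyl ammonium bromide controls.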

[10] = qHTS assay to identify small molecule agonists of the AP-1 signaling pathway (AID 1159526); note: % is set by controls: 0 for no effect and ±100 for the full control effect

CCCOc1nn(C(=O)NS(=O)(=O)c2ccccc2C(=O)OC)c(=O)n1C
inactive: Potency [1] | Potency [2] | outcome [3] | outcome [4] | outcome [5] | Potency [6] | Potency [7] | Potency [8] | Potency [9] | outcome [10]

CN1C(=O)COc2c(C(=O)NC3CN4CCC3CC4)cc(Cl)cc21 (stereo not drawn)
inactive: Potency [1] | Potency [2] | outcome [3] | outcome [4] | outcome [5] | Potency [6] | Potency [7] | Potency [8] | Potency [9] | outcome [10]

COc1ccc(CN2CCNCC2)c(OC)c1OC
inactive: Potency [1] | Potency [2] | outcome [3] | outcome [4] | outcome [5] | Potency [6] | Potency [7] | Potency [8] | Potency [9] | outcome [10]

CON(C)C(=O)Nc1ccc(Br)c(Cl)c1
inactive: Potency [1] | outcome [3] | outcome [4] | outcome [5] | Potency [6] | Potency [7] | Potency [8] | Potency [9] | outcome [10]

Brc1c(Br)c(Br)c(Br)c(Br)c1Br
inactive: activity change, negative = cytotoxicity [1] 9.04% [at 5.95 µM] | activation [3] 0.368% [at 6.95 µM] | activity, negative = cytotoxic [4] -11.1% [at 6.95 µM] | activation [5] -0.555% [at 6.95 µM] | activity change, negative = cytotoxicity [6] 1.86% [at 6.95 µM] | activity, negative = cytotoxicity [7] 1.32% [at 8.39 µM] | activity change, negative = inhibition [8] 19.7% [at 8.39 µM] | viability change, negative = cytotoxic [9] -3.27% [at 6.97 µM] | activation [10] -7% [at 6.97 µM]

O=CCCl
inactive: Potency [1] | Potency [2] | outcome [3] | outcome [4] | outcome [5] | Potency [6] | Potency [7] | Potency [8] | Potency [9] | outcome [10]

CCCCOC(C)=O
inactive: Potency [1] | outcome [3] | outcome [4] | outcome [5] | Potency [6] | Potency [7] | Potency [8] | Potency [9] | outcome [10]

CN=CNc1ccc(C)cc1C
inactive: Potency [1] | Potency [2] | outcome [3] | outcome [4] | outcome [5] | Potency [6] | Potency [7] | Potency [8] | Potency [9] | outcome [10]

NCC1(CC(=O)O)CCCCC1
inactive: Potency [1] | outcome [3] | outcome [4] | outcome [5] | Potency [6] | Potency [7] | Potency [8] | Potency [9] | outcome [10]

CNC(=O)Oc1ccccc1C(C)C
inactive: Potency [1] | Potency [2] | outcome [3] | outcome [4] | outcome [5] | Potency [6] | Potency [7] | Potency [8] | Potency [9] | outcome [10]

O=C(O)C(Cl)Br (stereo not drawn)
inactive: Potency [1] | outcome [3] | outcome [4] | outcome [5] | Potency [6] | Potency [7] | Potency [8] | Potency [9] | outcome [10]

O=[N+]([O-])c1cccc(CCl)c1
inactive: Potency [1] | outcome [3] | outcome [4] | outcome [5] | Potency [6] | Potency [7] | Potency [8] | Potency [9] | outcome [10]

O=[N+]([O-])CCO
inactive: Potency [1] | outcome [3] | outcome [4] | outcome [5] | Potency [6] | Potency [7] | Potency [8] | Potency [9] | outcome [10]

CC(C)(C)C(=O)C(Cl)Cl
inactive: Potency [1] | outcome [3] | outcome [4] | outcome [5] | Potency [6] | Potency [7] | Potency [8] | Potency [9] | outcome [10]

COC(=O)c1ccc(CBr)cc1
inactive: Potency [1] | Potency [2] | outcome [3] | outcome [4] | outcome [5] | Potency [6] | Potency [7] | Potency [8] | Potency [9] | outcome [10]

CCCC(C)C1(CC)C(=O)N=C(S)NC1=O (stereo not drawn)
inactive: Potency [1] | Potency [2] | outcome [3] | outcome [4] | outcome [5] | Potency [6] | Potency [7] | Potency [8] | Potency [9] | outcome [10]

CNC(=O)Oc1cc(C)c(N(C)C)c(C)c1
inactive: Potency [1] | Potency [2] | outcome [3] | outcome [4] | outcome [5] | Potency [6] | Potency [7] | Potency [8] | Potency [9] | outcome [10]

O=C(Cl)C(Cl)(Cl)Cl
inactive: Potency [1] | outcome [3] | outcome [4] | outcome [5] | Potency [6] | Potency [7] | Potency [8] | Potency [9] | outcome [10]

CC#Cc1cc(C)nc(Nc2ccccc2)n1
inactive: Potency [1] | Potency [2] | outcome [3] | outcome [4] | outcome [5] | Potency [6] | Potency [7] | Potency [8] | Potency [9] | outcome [10]

C[N+]1(C)CCCCC1
inactive: Potency [1] | outcome [3] | outcome [4] | outcome [5] | Potency [6] | Potency [7] | Potency [8] | Potency [9] | outcome [10]

CCN(CC)C1CCCCC1
inactive: Potency [1] | Potency [2] | outcome [3] | outcome [4] | outcome [5] | Potency [6] | Potency [7] | Potency [8] | Potency [9] | outcome [10]

C=CCN1CC[C@]23CCCC[C@H]2[C@H]1Cc1ccc(O)cc13
inactive: Potency [1] | Potency [2] | outcome [3] | outcome [4] | outcome [5] | Potency [6] | Potency [7] | Potency [8] | Potency [9] | outcome [10]

CCOC(=O)CCl
inactive: Potency [1] | outcome [3] | outcome [4] | outcome [5] | Potency [6] | Potency [7] | Potency [8] | Potency [9] | outcome [10]

C=CCCC#N
inactive: Potency [1] | Potency [2] | outcome [3] | outcome [4] | outcome [5] | Potency [6] | Potency [7] | Potency [8] | Potency [9] | outcome [10]

CS(=O)(=O)c1ccc(C(=O)C2C(=O)CCCC2=O)c(Cl)c1COCC(F)(F)F
inactive: Potency [1] | Potency [2] | outcome [3] | outcome [4] | outcome [5] | Potency [6] | Potency [7] | Potency [8] | Potency [9] | outcome [10]

O=C(NC(=O)c1c(F)cccc1F)Nc1cc(Cl)c(F)c(Cl)c1F
inactive: Potency [1] | outcome [3] | outcome [4] | outcome [5] | Potency [6] | Potency [7] | Potency [8] | Potency [9] | outcome [10]

CCCCCCCCBr
inactive: Potency [1] | Potency [2] | outcome [3] | outcome [4] | outcome [5] | Potency [6] | Potency [7] | Potency [8] | Potency [9] | outcome [10]
